According to ChEMBL document CHEMBL1157539, “Thousands of chemical starting points for antimalarial lead identification” (Nature, 2010):

Each compound was assayed on Plasmodium falciparum (assay: GSK_TCMDC: Inhibition of Plasmodium falciparum 3D7 in whole red blood cells, using parasite LDH activity as an index of growth. Test compounds present at 2uM).
Format: functional

Structure (SMILES)	Inhibition [%]
CCS(=O)(=O)Nc1ccc2[nH]cc(C3CCN(CCC4CCN(C(=O)/C=C/c5ccc(Cl)c(Cl)c5)CC4)CC3)c2c1	99
O=C(/C=C/c1ccc(Cl)c(Cl)c1)N1CCC(CN2CCC(c3c[nH]c4cnccc34)CC2)CC1	100
Br.CCOc1ccc(OCCCON2C(=N)N=C(N)NC2(C)C)cc1	97
CC(C)CNCc1cccc(-c2cccc(CNc3ccc4ncccc4c3)c2)c1.O=C(O)C(F)(F)F	92
O=C(O)C(F)(F)F.O=S(=O)(NCCN1CCCC1)c1ccc(-c2ccc(CNC3Cc4ccccc4C3)cc2)cc1	99
CCCc1ccc(NC(=O)c2cccc(CN3CCCN(Cc4cccc(C#N)c4)CC3)c2)cc1.O=C(O)C(F)(F)F	85
CC(C)Cc1nc(N2CCOCC2)c2nnn(Cc3ccccc3)c2n1	98
Cl.NC(=O)c1cccc(Nc2nccc(Nc3ccc(Oc4ccc5ccccc5c4)cc3)n2)c1	96
NC1=NC(c2ccccc2)(c2ccccn2)C(=O)N1CCCc1ccccc1.O=C(O)C(F)(F)F (stereo not given)	85
COc1ccc(CN2CCCN(Cc3cccc(C(=O)Nc4ccc(C)c(F)c4)c3)CC2)cc1.O=C(O)C(F)(F)F	83
O=C(Nc1cccc(CN2CCCN(Cc3ccc4c(c3)OCO4)CC2)c1)c1ccc2ccccc2c1.O=C(O)C(F)(F)F	86
CC1(C)N=C(N)N=C(N)N1c1cc(Cl)c(Cl)c(Cl)c1.CCS(=O)(=O)O	93
COc1cccc(NC(=O)NCCNc2ccnc(Nc3ccc(F)cc3)n2)c1	94
CCNc1cc(C(=O)N[C@@H](Cc2ccccc2)[C@H](O)CNCCc2ccccc2)cc(N2CCCCS2(=O)=O)c1.Cl	98
Cl.NC1=NC(c2ccccc2)N(OCc2ccccc2)C(N)=N1 (stereo not given)	96
CCCc1cc(Cc2cnc(N)nc2N)ccc1OCCCCCC(=O)OCC	97
COc1ccc2[nH]ccc(=NN=CC=Cc3ccccc3)c2c1	100
CCCCCCCN1CC[C@@H](CCCc2ccnc3ccc(OCCC4CCNCC4)cc23)[C@@H](CC)C1.Cl	100

Structure (SMILES)	Inhibition [%]
N#CCCN1CCN(Cc2cccc(-c3ccc(-c4nc5ccccc5[nH]4)cc3)c2)CC1.O=C(O)C(F)(F)F	93
O=C(Nc1cccc(C(F)(F)F)c1)Nc1ccc(F)c([N+](=O)[O-])c1	100
CCNc1cc(C(=O)N[C@@H](Cc2ccccc2)[C@H](O)CNC(C)(C)CC(C)(C)C)c(F)c(N2CCCCS2(=O)=O)c1	94
CCCCCC(=O)NCC(NCCCNc1cc(=O)c2ccccc2[nH]1)c1cc(Br)cc(Br)c1 (stereo not given)	96
Cc1cc(N[C@@H](Cc2ccccc2)C(=O)NCCCOC(C)C)nc(NCCc2ccc(F)cc2)n1.O=C(O)C(F)(F)F	100
CN1CCN(c2ccc(Nc3nccc(-c4c(-c5cccc(NC(=O)c6c(F)cccc6F)c5)nn5ccccc45)n3)cc2)CC1	98
COC(=O)CCCCCOc1cc(Cc2cnc(N)nc2N)cc(OC)c1OC	90
Br.CCCc1cc(C)ccc1OCCCON1C(N)=NC(N)=NC1(C)C	97
O=C(Nc1cccc(F)c1)c1ccc(C(=O)NC2CCN(CC3CCCCC3)CC2)cc1.O=C(O)C(F)(F)F	96
CNC(=O)c1cnc(Nc2ccc3[nH]c(=O)[nH]c3c2)nc1Nc1cccc(OC(C)C)c1.O=C(O)C(F)(F)F	89
CCc1cn2c3c(cc(C(=O)N[C@@H](Cc4ccccc4)[C@H](O)CNC4CCOCC4)cc13)N(CC(F)(F)F)S(=O)(=O)CC2.O=CO	98
O=C(Nc1ccccc1)c1ccc(-c2cc3ccncc3cc2OC2CCNCC2)s1	100
N#Cc1ccc(CN2CCC(Oc3ccc(NC(=O)c4ccsc4)cc3Cl)C2)cc1.O=C(O)C(F)(F)F (stereo not given)	88
N=C(N)c1ccc(Nc2nccc(Nc3nc(-c4ccccc4)cs3)n2)cc1.O=C(O)C(F)(F)F	96
CCN1CCN(Cc2ccc3nc(-c4cc(C)n(Cc5cc(Cl)ccc5OCc5ccccc5)n4)[nH]c3c2)CC1.Cl	100
CN1CCCC1CCNc1ncc2c(-c3ccc(NC(=O)Nc4cc(C(F)(F)F)ccc4F)c(F)c3)nn(C)c2n1.O=C(O)C(F)(F)F (stereo not given)	99
CCN(CC)S(=O)(=O)c1cc(-c2ccc(=O)n(CC(=O)c3ccc(C)cc3)n2)ccc1C	86
